TDP1 block – blocks human tyrosyl-DNA phosphodiesterase 1 | 0.28% of 350,000 active | recombinant TDP1, AlphaScreen DNA substrate cleavage | Q9NUW8 | AID 485290 | Potency, µM (titrated, usually from 130 µM), for the others: at the top dose activity change, negative = inhibition, usual class: inhibitors; also: potency is read from the fitted curve at half-maximal effect; % is scaled to controls: 0 for no effect and ±100 for the full control effect; nearly all actives have a fitted effect of over 40% in size
Target sequence (Q9NUW8 whole entry, looked up): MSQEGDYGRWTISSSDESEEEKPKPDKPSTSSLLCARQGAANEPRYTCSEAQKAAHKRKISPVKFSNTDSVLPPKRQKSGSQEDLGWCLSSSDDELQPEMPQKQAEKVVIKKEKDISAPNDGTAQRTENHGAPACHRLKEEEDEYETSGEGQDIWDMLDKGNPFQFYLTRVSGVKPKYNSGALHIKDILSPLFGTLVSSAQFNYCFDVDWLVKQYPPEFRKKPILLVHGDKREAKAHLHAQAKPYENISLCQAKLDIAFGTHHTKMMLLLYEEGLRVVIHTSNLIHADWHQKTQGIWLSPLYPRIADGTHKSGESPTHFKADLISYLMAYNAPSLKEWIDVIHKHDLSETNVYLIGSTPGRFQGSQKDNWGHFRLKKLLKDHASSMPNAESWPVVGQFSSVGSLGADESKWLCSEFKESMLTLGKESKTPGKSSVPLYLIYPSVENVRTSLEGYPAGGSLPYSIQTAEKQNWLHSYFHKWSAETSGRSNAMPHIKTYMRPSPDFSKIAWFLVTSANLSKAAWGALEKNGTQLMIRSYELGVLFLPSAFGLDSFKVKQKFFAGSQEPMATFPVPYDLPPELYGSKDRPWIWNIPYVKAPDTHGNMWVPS
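Signal: AlphaScreen proximity between streptavidin donor and anti-FITC acceptor beads on intact substrate. Reaction: Tdp1 1 nM, substrate 15 nM final, 5 min RT after 15 min compound preincubation.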
TDP1 cell noCPT – qHTS for Inhibitors of human tyrosyl-DNA phosphodiesterase 1 (TDP1): qHTS in cells in absence of CPT. DT40 Tdp1-/- hTDP1 cells, no CPT, ATP luminescence, 48 h. Potency, µM (doses to about 46.2 µM), without a hit: at the top dose activity change, negative = growth inhibition, most hits filed as inhibitors. 15% of 420,000 active. AID 686978, 2013; also: potency is read from the fitted curve at half-maximal effect; % is scaled to controls: 0 for no effect and ±100 for the full control effect; nearly all actives have a fitted effect of over 55% in size
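Readout: luminescence from CellTiter-Glo after 30 min in the dark at RT. Cells: DT40 Tdp1-/- with stable hTDP1, 400/well. Exposure: compounds alone, ≥48 hr, 37 °C.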
HepG2 tox – HepG2 cytotoxicity, counter-screen for TGF-b inhibitors; HepG2 CAGA-GFP viability, ATP luminescence, 18 h; Potency, µM (titrated, usually from 46.1 µM), for inactives: at the highest dose activity change, negative = cytotoxicity, actives largely listed as cytotoxic; 0.76% of 410,000 active; AID 588856; also: potency is read from the fitted curve at half-maximal effect
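CellTiter-Glo luminescence gave cytotoxicity after 18 hours at 37 degrees C. The cells were HepG2 CAGA-GFP in 1% FBS DMEM, stimulated with 500 pg/mL TGF-beta after compound addition. %Activity was normalised to no-cell wells (complete cell-killing) and DMSO (no toxicity), and curves were fitted and classified.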
TGFb SMAD3 inh – inhibitors of TGF-b signaling. HepG2 CAGA-GFP TGF-b/SMAD3 reporter, GFP fluorescence, 18 h; TGF-beta stimulated, 500 pg/mL final. Potency, µM (series often up to 46.1 µM), for the others: at the top dose activity, negative = inhibition, most hits filed as inhibitors. 1.2% of 410,000 active. AID 588855; also: potency is read from the fitted curve at half-maximal effect; % is scaled to controls: 0 for no effect and ±100 for the full control effect; nearly all actives have a fitted effect of over 65% in size
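Read-out: total well GFP (ex488/em500-530) summed from mean per-cell fluorescence. Cells: HEPG2 CAGA-GFP, 1% FBS DMEM, 18 h at 37 degrees C with 500 pg/mL final TGF-beta. Unstimulated wells served as the full-inhibition control; stimulated DMSO wells = 0%.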
IL-1B inflam inh – inflammasome signaling inhibition, IL-1 beta readout | activity change, % at 57.5 µM | 4.7% of 360,000 active | THP-1 LPS/ATP IL-1B secretion, AlphaLISA, 16 h; active compounds read low; in the data active = activity change below about -50%; inconclusive = mostly about -30% to -49%; also: % is scaled to controls: 0 for no effect and ±100 for the full control effect
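THP-1 cells pretreated 1 hr with compounds (up to 57.5 uM final), then stimulated with LPS (250 ng/mL final) plus ATP (1.25 mM final); secreted IL-1B measured by AlphaLISA after 16 hr, decreased signal indicating inhibition.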
TDP1 cell CPT – DT40-hTDP1 cell growth loss with CPT. chicken DT40 Tdp1-/-;hTDP1 cells + 20 nM CPT, ATP luminescence, 48 h. Potency, µM (top dose mostly 46.2 µM), inactives show top-dose activity change, negative = growth inhibition, actives largely listed as inhibitors. 12% of 420,000 active; also: potency is read from the fitted curve at half-maximal effect; % is scaled to controls: 0 for no effect and ±100 for the full control effect; nearly all actives have a fitted effect of over 55% in size
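Chicken DT40 Tdp1-/- cells stably complemented with human TDP1 were seeded at 400 cells/well in medium containing 20 nM camptothecin, exposed to pin-transferred compounds, and grown at 37 °C for at least 48 hr. Viability was read as ATP luminescence.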
* marks the source's active call; other numbers are inactive results; ? = inconclusive; . = no result given; [ ] = another dose, or the depositor's remark. In the library only some 19% were active in any assay of this set; here they are far more common. Unless noted, calls follow the shape of the dose curve; as a rule, active = well fitted curve in the direction sought with a large enough effect; inconclusive = small, poorly fitted or top-dose-only effect, or another doubt; inactive = no such curve, though single readings can be large; an effect the other way counts as inactive or inconclusive.

SMILES | TDP1 block | TDP1 cell noCPT | HepG2 tox | TGFb SMAD3 inh | IL-1B inflam inh | TDP1 cell CPT
CCOC(=O)C1C(=O)C=C(/C=C/c2ccc(N(C)C)cc2)CC1c1ccccc1 (centres undefined) | 0.6% | ? | -16.0% | 86.6% | 7.9 | 11.6µM*
COc1cc2c(cc1NC(=O)/C=C/c1cc(OC)c(OC)c(OC)c1)oc1ccccc12 | 0.0% | 14.6µM* | -9.5% | -9.9% | 0.0 | 20.6µM*
COc1cc(/C=N/NC(=O)c2ccoc2C)cc(OC)c1O | 2.7% | 9.0% | 22.0% | -3.0% | -12.8 | -0.5%
CCN(CC1COc2ccccc2O1)C(=O)CN1C(=O)NC(C)(c2ccccc2)C1=O (centres undefined) | 1.4% | 0.9% | -12.2% | -10.0% | ? | -20.3%
O=C(NCCCN1CCCC1=O)c1cc(-c2ccc(F)cc2)nc2ccccc12 | 1.4% | 25.9µM* | 1.9% | 0.8% | 5.3 | ?
CCn1c(CNc2ccc(Cl)cc2)nnc1SCCN1CCCCC1 | -1.1% | 18.4µM* | -18.6% | 0.0% | -5.0 | 20.6µM*
Cn1c(N)c(S(=O)(=O)N2CCN(Cc3ccccc3)CC2)c(=O)n(C)c1=O | 5.3% | -16.4% | 1.5% | 6.3% | 4.8 | 28.0%
COc1ccc(-n2nc(C(=O)N3CCCC(C)C3)c3c4ccccc4n(C)c3c2=O)cc1Cl (centres undefined) | 0.0% | -97.1% | 2.8% | -7.9% | . | 16.4µM*
Cc1ccc(-c2nnc(Nc3ccc(O)cc3)c3ccccc23)cc1S(=O)(=O)NCc1nc2ccccc2[nH]1 | . | -12.4% | -1.4% | ? | . | -5.0%
c1ccc(Cc2c(-c3ccccc3)nc3c4ccccc4ccn23)cc1 | . | ? | 0.5% | 13.5% | 39.6 | ?
Cc1nnsc1C(=O)Oc1ccc(Cl)cc1 | 1.6% | 5.6% | 4.3% | 4.2% | . | -0.8%
CSc1cccc(NC(=S)NN(C)C)c1 | -1.2% | 18.4µM* | 9.6% | -7.1% | 3.8 | ?
C=CCN1C2CCCC1CC(NC(=S)Nc1ccc(Cl)cc1)C2 (centres undefined) | -2.4% | ? | -38.9% | -10.5% | -5.0 | 23.1µM*
COc1cc(CCC(=O)NCc2ccc3c(c2)CCN3C(=O)c2ccccc2)cc(OC)c1OC | 0.5% | -25.5% | -25.0% | ? | . | -15.6%
C#CCNC(=O)C[C@@H]1C[C@@]2(C(=O)OC)CC(C)(C)CC=C2N(Cc2ccco2)C1=O | . | 19.5% | . | . | -21.3 | 17.2%
Cc1ccc(Cn2ncc3c(N4CCCC4)ncnc32)cc1 | 4.5% | ? | -52.1% | -0.4% | -20.3 | ?
N#CCSc1nnc(COc2cccc3ccccc23)n1-c1cccc(Cl)c1 | 3.0% | 20.6µM* | -31.4% | ? | ? | ?
O=C(CSc1ncnc2c1cnn2-c1ccccc1)Nc1ccc2c(c1)OCO2 | -1.1% | -49.1% | -9.6% | 2.5% | -5.0 | -58.0%
Cc1ccccc1OCC(=O)Nc1ccc2nc(SCCOc3ccccc3)sc2c1 | 2.6% | -6.9% | 2.8% | -11.0% | . | -17.1%
Cc1c(C)n(Cc2ccccc2)c2ccc(C(=O)NCCN3CCOCC3)cc12 | 11.3% | -29.0% | -4.6% | -0.3% | 6.8 | ?
COc1ccc(NS(=O)(=O)c2ccc(N/N=C(\C)c3ccncc3)c([N+](=O)[O-])c2)cc1 | 3.5% | 7.31µM* | 1.1% | ? | 22.3 | 11.6µM*
CC(=O)Nc1cc(-c2cccc(N)c2)cn2c(-c3ccccc3)cnc12 | . | ? | -38.4% | -12.4% | -3.7 | 18.4µM*
COc1ccc(C#CC2C=CC(Oc3cc(C)cc(C)c3)C(CO)O2)cc1 (centres undefined) | 4.8%[21 µM] | . | . | . | . | .
Cc1ccc(Cn2cc(C(=O)c3ccc4c(c3)OCO4)c(=O)c3cc(C)ccc32)cc1 | 6.9% | 23.1µM* | -18.5% | -21.8% | . | ?
CCn1c(CNc2ccc(Cl)cc2)nnc1SCc1ccc(Cl)cc1 | 5.0% | 18.4µM* | -27.2% | ? | -1.7 | ?
SMILES | TDP1 block | TDP1 cell noCPT | HepG2 tox | TGFb SMAD3 inh | IL-1B inflam inh | TDP1 cell CPT
Cc1sc(NC(=O)CN2CCN(c3ccccn3)CC2)c(C#N)c1C | 6.2% | -9.9% | -11.3% | -5.7% | -6.7 | -22.3%
Cc1cccc(/C=C2/C(=O)/C(=C/c3ccccc3C)C3CCC2N3C)c1 (centres undefined) | 2.0% | 18.4µM* | -6.7% | 0.1% | -7.2 | 20.6µM*
O=C(Oc1ccc2c(c1)O/C(=C\c1ccncc1)C2=O)c1cccs1 | 1.4% | ? | -16.4% | 42.3% | -4.7 | ?
COC(=O)/C=C\C(C#N)(C#N)N=Cc1ccc(OC)cc1 | . | 0.651µM* | -7.0% | -4.9% | 0.0 | 1.3µM*
COCc1c(C(=O)N(C)Cc2ccccc2N2CCCC2)oc2ccccc12 | 5.9% | 23.1µM* | 0.0% | -11.0% | -15.6 | ?
N#Cc1cc(C(=O)c2cc(Cl)ccc2O)cn(CC2CCCO2)c1=O (centres undefined) | -6.8% | 20.6µM* | -5.8% | -14.2% | -0.9 | ?
C[C@@]12C(=O)N(CC3CCCO3)CC(=O)N1[C@H]1c3ccccc3OC[C@@H]1[C@@H]2c1ccccc1 (some centres undefined) | -0.2% | -3.6% | -12.1% | ? | -0.6 | -17.9%
O=C(Oc1cccc2c(O)cccc12)c1ccccc1 | 7.1% | ? | -115.8% | 14.1µM* | -23.8 | ?
Cc1cc(NC(=O)CSCC(=O)NCc2cccc(C(F)(F)F)c2)no1 | . | -21.2% | -9.2% | -0.1% | 1.8 | -18.4%
Cc1cc2ccccn2c1C(=O)c1ccccc1F | -6.1% | ? | -15.4% | 5.6% | 9.6 | ?
Cc1ccc(C)c(S(=O)(=O)NC(C)C(=O)NCc2ccccn2)c1 (centres undefined) | 5.0% | -8.5% | -2.8% | -7.7% | 6.9 | 1.7%
CCCc1cc(=O)oc2cc(C)cc(OC(=O)c3ccco3)c12 | 9.1% | 18.4µM* | 1.0% | 0.2% | -4.8 | 23.1µM*
COc1ccc(-n2nc(C(=O)NCC(=O)N3CCCC(C)C3)c3ccccc3c2=O)cc1 (centres undefined) | 2.8% | 20.6µM* | -13.2% | 6.7% | -10.4 | -14.1%
O=C(Nc1sc2c(c1C(=O)NCC1CCCO1)CCC2)c1cc(=O)c2cc(Cl)ccc2o1 (centres undefined) | 1.2% | ? | -0.6% | -0.7% | . | 9.1%
O=C(c1cc(S(=O)(=O)N2CCN(c3ccccc3)CC2)ccc1Cl)N1CCCCCCC1 | -8.4% | 14.6µM* | 3.8% | ? | -52.6* | ?
CC(=O)N(C)Cc1ccc(C(=O)CSc2nnc(C3CC3)n2C2CC2)cc1 | -0.7%[56.1 µM] | -20.3% | -13.5% | -17.9% | 15.2 | 0.3%
COCCCn1c(-c2cccc(Cl)c2)nc2c1c(=O)[nH]c(=O)n2Cc1ccccc1 | . | 7.31µM* | 6.3% | -12.7% | 12.4 | ?
O=C(NCc1ccccn1)C1(C(F)(F)F)C/C(=C\Cc2ccccc2)CCCO1 (centres undefined) | 3.8% | . | -2.3% | -43.1% | . | .

Screening data (PubChem BioAssay)
